Assay outcomes: PubChem BioAssay, National Center for Advancing Translational Sciences (NCATS)
An excerpt weighted towards active compounds, which were near 10% of everything screened.
NIH3T3 tox – NIH 3T3 cell cytotoxicity | Potency, µM (doses to about 96.7 µM), for inactives: at the top dose activity change, negative = cytotoxicity, most hits filed as inhibitors | 4.3% of 94,000 active | NIH 3T3 viability, CellTiter-Glo ATP luminescence, 48-72 h; further: nearly all actives have a fitted effect of over 55% in size
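First NIH 3T3 cells are plated at 400 cells/well; next compound is pinned in; then plates incubate 48 or 72 hr at 37 °C; finally CellTiter-Glo is added and luminescence read after 10 min.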
NPR1 antag – blocks ANP-stimulated signaling of human Npr1 receptor; P16066; AID 1347048; 1.6% of 76,000 active; HEK293 hNpr1 GloSensor cGMP, ANP-stimulated luminescence; Potency, µM (top dose mostly 46.3 µM), for inactives: at the highest dose activity change, negative = inhibition, usual class: inhibitors; calls by dose curve; further: nearly all actives have a fitted effect of over 60% in size
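HEK293 cells stably expressing human Npr1 and cGMP GloSensor pGS-40F, loaded 2 h with 2% GloSensor reagent, given compound 30 min at room temperature. Luminescence read before and 20 min after 0.1 nM hNppA.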
GPT2 inh – GPT2 alanine aminotransferase inhibition; AID 1671188; Potency, µM (series often up to 57.7 µM), for inactives: top-dose activity change, negative = inhibition, most hits filed as inhibitors; Q8TD30; 0.25% of 100,000 active; Recombinant GPT2, coupled pyruvate oxidase/HRP Amplex Red fluorescence; further: nearly all actives have a fitted effect of over 60% in size
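GPT2 10ng/uL, a-KG 250uM, L-Ala 2mM, HEPES pH7.5 + 0.0001% Tween; 30 min RT. Then Amplex mix (PO/HRP/ThPP), 30 min RT dark, fluorescence. AOA 50uM used as positive control.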
FLuc inh – inhibitors of firefly (Photinus pyralis) luciferase | Potency, µM (doses to about 115 µM), actives largely listed as inhibitors | purified P. pyralis luciferase, luminescence, biochemical | 2.5% of 76,000 active | AID 1347043 | P08659; further: nearly all actives have a fitted effect of over 65% in size
Target sequence (P08659 whole entry, looked up): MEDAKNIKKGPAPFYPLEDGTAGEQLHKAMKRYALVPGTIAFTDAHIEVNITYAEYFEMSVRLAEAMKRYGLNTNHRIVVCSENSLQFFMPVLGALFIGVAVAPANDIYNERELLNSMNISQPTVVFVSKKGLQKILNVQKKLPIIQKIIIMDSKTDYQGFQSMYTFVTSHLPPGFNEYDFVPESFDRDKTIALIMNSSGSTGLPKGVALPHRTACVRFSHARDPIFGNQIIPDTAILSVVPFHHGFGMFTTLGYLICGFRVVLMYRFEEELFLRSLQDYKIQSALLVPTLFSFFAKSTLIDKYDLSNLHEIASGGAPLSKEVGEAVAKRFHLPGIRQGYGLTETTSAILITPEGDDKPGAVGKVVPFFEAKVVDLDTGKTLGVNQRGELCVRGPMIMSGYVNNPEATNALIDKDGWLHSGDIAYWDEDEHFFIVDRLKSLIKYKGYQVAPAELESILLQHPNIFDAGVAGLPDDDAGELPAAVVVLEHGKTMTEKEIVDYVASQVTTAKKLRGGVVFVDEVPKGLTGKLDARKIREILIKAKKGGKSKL
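Purified P. pyralis luciferase (10nM final) in 50mM Tris acetate pH 7.5, 10mM Mg acetate, 0.01% Tween-20, 0.05% BSA with 10uM D-luciferin and 10uM ATP. Compounds titrated qHTS. Luminescence imaged on CCD.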
HEK293 tox – HEK 293 cell cytotoxicity. HEK 293 viability, ATP luminescence (CellTiter-Glo), 48-72 h. Potency, µM (doses to about 115 µM), for inactives: at the top dose activity change, negative = cytotoxicity, hits mostly inhibitors. 6.6% of 94,000 active. AID 1345083; further: nearly all actives have a fitted effect of over 60% in size
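HEK 293 cells at 250 cells/well were exposed to compounds by pintool transfer for 48 or 72 hr at 37 degree Celsius, 5% CO2. Viability was read as ATP-coupled luminescence with CellTiter-Glo after 10 min at room temperature.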
* = called active by the depositor; [ ] = dose if it differs, or a comment. Unless noted, the call rests on the fitted dose curve; in most records, active means well fitted curve in the direction sought with a large enough effect; inconclusive means small, poorly fitted or top-dose-only effect, or another doubt; inactive means no such curve, though single readings can be large; an effect the other way counts as inactive or inconclusive. On the % scale 0 is the no-effect control and ±100 the full control effect; potency means the concentration at half of the fitted maximal effect.

For Cc1ccccc1C(=O)N1CC(N2C(=O)c3c(c(C)nn3-c3ccccc3)C2C(C)C)C1 (configuration not stated) the results were NIH3T3 tox inconclusive and HEK293 tox 50µM*.
For Cc1cc(C)cc(NC(=O)c2ccc3c(c2)N(C)C2CCCCCN2C3=O)c1 (configuration not stated) the results were NIH3T3 tox -25%, NPR1 antag 0%, GPT2 inh inactive, FLuc inh inactive and HEK293 tox inconclusive.
For CCOc1cccc(CN2CCCC(COc3ccccc3C(=O)NC(C)C)C2)c1 (configuration not stated) the results were NIH3T3 tox inconclusive, NPR1 antag 1%, GPT2 inh -16%, FLuc inh inactive and HEK293 tox 45µM*.
For CN(c1ccccc1)c1ccc2nnc(-c3cc(C(=O)NC4CCC(O)CC4)ccn3)n2n1 (configuration not stated) the results were NIH3T3 tox inconclusive, NPR1 antag 7%, GPT2 inh -11%, FLuc inh inactive and HEK293 tox -10%.
Cc1noc2c(NCc3cccnc3)cc(-c3ccc(Cl)cc3)nc12 was read as NIH3T3 tox inconclusive, NPR1 antag 7%[70.6 µM], GPT2 inh 4%[88.5 µM], FLuc inh inactive and HEK293 tox 100µM*.
Screening COc1ccc(-c2cn3c(n2)CO[C@@H](CNC2CCC2)C3)cc1 returned NIH3T3 tox -13%[138 µM], NPR1 antag 0%[70.6 µM], GPT2 inh -6%[88.5 µM], FLuc inh 56µM* and HEK293 tox -20%[172 µM].
For O=C(C1CN(C2CCCCC2)C(=O)N1)N1CCc2ccccc2C1 (configuration not stated) the results were NIH3T3 tox inconclusive, GPT2 inh inactive and HEK293 tox 25µM*.
For c1cc(N2CCCCC2)ccc1-c1n[nH]c(C2CCOC2)n1 (configuration not stated) the results were NIH3T3 tox inconclusive, NPR1 antag -29%, GPT2 inh inactive, FLuc inh 6.3µM* and HEK293 tox -11%.
Cc1ccc(-c2cccc(CN3CCCC3C(=O)N3CCN(c4ncccn4)CC3)c2)cc1Cl (configuration not stated) was read as NIH3T3 tox inconclusive and HEK293 tox 14µM*.
COc1ccc(-c2noc(-c3cccn3CC(=O)Nc3ccc(C)cc3Cl)n2)cc1F was read as NIH3T3 tox inactive, NPR1 antag -2%, GPT2 inh -4%, FLuc inh inactive and HEK293 tox 1%.
COc1ccccc1C(=O)NCCn1ccn2nc(-c3cc(C)ccc3C)cc2c1=O was read as NIH3T3 tox inconclusive, NPR1 antag -4%, GPT2 inh -11%, FLuc inh inactive and HEK293 tox inconclusive.
CCCN1CCC2(CCN(C(=O)c3cccc(OC)c3)CC2)Oc2ccccc21 was read as NIH3T3 tox inconclusive, NPR1 antag 18%, GPT2 inh inactive, FLuc inh inactive and HEK293 tox inconclusive.
For CC(=O)N1CCC(NC[C@@H]2C=C(C)[C@H](Cc3nc4ccc(F)cc4[nH]3)C[C@H]2C(C)C)CC1 the results were NIH3T3 tox 79µM*, NPR1 antag -2%, GPT2 inh inactive, FLuc inh inactive and HEK293 tox inconclusive.
Screening CC(C)CCN1CCC(N2CCN(S(=O)(=O)c3ccc(F)c(F)c3)CC2)C1=O (configuration not stated) returned NIH3T3 tox -28%, NPR1 antag -10%, GPT2 inh -9%, FLuc inh inactive and HEK293 tox -24%.
Screening CC(=O)Nc1ccc(C2(C(=O)NCc3ccccc3Cl)CCC2)cc1 returned NIH3T3 tox 0%, NPR1 antag -4%, GPT2 inh -5%, FLuc inh inactive and HEK293 tox -2%.
Cc1ccc(-c2cc3c(=O)n(CCNC(=O)c4cc(F)ccc4F)ccn3n2)cc1C was read as NIH3T3 tox inconclusive, NPR1 antag -15%, GPT2 inh inactive, FLuc inh inconclusive and HEK293 tox 40µM*.
`CCC(=O)N1CCc2sc(C(=O)NCc3cccnc3)cc2C1` gave NIH3T3 tox -29%, NPR1 antag -1%, GPT2 inh inactive, FLuc inh inactive and HEK293 tox -9%.
COCc1nc(CCNS(=O)(=O)c2cccc(OC)c2)no1 was read as NIH3T3 tox 2%, NPR1 antag -2%, GPT2 inh 5%, FLuc inh inactive and HEK293 tox 1%.
